# Compounds without any hit were thinned out: in the full panel of roughly 79,000, 15% have a hit. A number with no mark means an inactive call. Activity calls are given as the source filed them. Rule as the data show it: active = growth inhibition above about 70%; inactive = the rest.
# What was measured:
# [1] = NCI Yeast Anticancer Drug Screen. Data for the wt1 strain (AID 149);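 also: 0% = growth of vehicle-treated wt1 cultures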; details: S. cerevisiae wt1 strain (SPY 50644) growth inhibition, active compounds read high
# Procedure, shortened: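 Measured: growth of wt1 yeast under compound versus vehicle treatment, reported as inhibition.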
# [2] = NCI Yeast Anticancer Drug Screen. Data for the rad50EPP+ strain (AID 151);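 also: 0% = growth of vehicle-treated control cultures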; details: S. cerevisiae rad50 mutant strain, active compounds read high
# Procedure, shortened: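 Vehicle-normalised growth inhibition; rad50EPP+ yeast strain, altered in DNA damage repair, compound-treated.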
# [3] = NCI Yeast Anticancer Drug Screen. Data for the mgt1 strain (AID 153); details: S. cerevisiae mgt1 mutant growth inhibition, active compounds read high
# Procedure, shortened: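 Vehicle-normalized growth inhibition is determined in mgt1 yeast, a strain selected for a defined alteration in DNA repair or cell cycle control.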
# [4] = NCI Yeast Anticancer Drug Screen. Data for the rad50 strain (AID 155);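 also: 0% = growth of vehicle-only cultures of the same strain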; details: S. cerevisiae rad50 strain growth inhibition, active compounds read high
# Procedure, shortened: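 Growth of the mutant yeast was measured after compound exposure and referenced to vehicle-treated cultures.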
# [5] = NCI Yeast Anticancer Drug Screen. Data for the rad14 strain (AID 159);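 also: 0% = growth of vehicle-treated control cultures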; details: S. cerevisiae rad14 strain growth inhibition, active compounds read high
# Procedure, shortened: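 Here, inhibition of yeast growth was measured after compound exposure, using a strain with a genetic defect in DNA damage repair and vehicle-treated cultures as the reference.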
# [6] = NCI Yeast Anticancer Drug Screen. Data for the sgs1 mgt1 strain (AID 161);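 also: 0% = growth of cultures given vehicle only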; details: S. cerevisiae sgs1 mgt1 strain, active compounds read high
# Procedure, shortened: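 Growth of a repair-deficient yeast mutant was monitored after compound treatment and expressed as inhibition relative to vehicle-treated cultures.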
# [7] = NCI Yeast Anticancer Drug Screen. Data for the CLN2oe strain (AID 163);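 also: 0% = growth of vehicle-only control cultures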; details: S. cerevisiae CLN2oe strain, active compounds read high
# Procedure, shortened: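 Compounds are applied to yeast harbouring a defined cell-cycle control change; reduced growth compared with vehicle-treated controls gives the value.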
# [8] = NCI Yeast Anticancer Drug Screen. Data for the cln2 rad14 strain (AID 165);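 also: 0% = growth equal to vehicle treated cultures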; details: S. cerevisiae cln2 rad14 strain, active compounds read high
# Procedure, shortened: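 Readout is yeast growth inhibition versus vehicle-treated controls, using a strain with cln2 and rad14 alterations exposed to compound.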
# [9] = NCI Yeast Anticancer Drug Screen. Data for the bub3 strain (AID 167); details: S. cerevisiae bub3 mutant strain, active compounds read high
# Procedure, shortened: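 Whole-cell yeast assay. The mutant strain was incubated with compounds, and growth inhibition was determined by comparison with vehicle-treated cells.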
# [10] = NCI Yeast Anticancer Drug Screen. Data for the wt2 strain (AID 169);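 also: 0% = growth of vehicle-treated yeast cultures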; details: S. cerevisiae wt2 strain growth inhibition, active compounds read high
# Procedure, shortened: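 Against vehicle-treated controls, the growth of yeast exposed to each compound was compared, and the inhibition was recorded.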
# [11] = NCI Yeast Anticancer Drug Screen. Data for the mlh1 strain (AID 171);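 also: 0% = growth of vehicle-treated control cultures of the same strain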; details: S. cerevisiae mlh1 strain growth inhibition, active compounds read high
# Procedure, shortened: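 Measured: yeast growth. Reference: vehicle-treated controls. Organism: strain with a defined alteration affecting DNA damage repair or cell cycle control, treated with compound.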
# [12] = NCI Yeast Anticancer Drug Screen. Data for the sgs1 strain (AID 173);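 also: 0% = growth of vehicle-only control cultures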; details: S. cerevisiae sgs1 mutant, active compounds read high
# Procedure, shortened: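 Each compound was added to cultures of the altered yeast strain. Growth was recorded, and inhibition was derived by comparison with vehicle controls.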
# [13] = NCI Yeast Anticancer Drug Screen. Data for the mlh1 rad18 strain (AID 175); details: S. cerevisiae mlh1 rad18 strain growth inhibition, active compounds read high
# Procedure, shortened: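 Genetically defined yeast (DNA repair-deficient) exposed to compounds; growth inhibition determined relative to vehicle.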
# [14] = NCI Yeast Anticancer Drug Screen. Data for the rad18 strain (AID 177); details: S. cerevisiae rad18 mutant growth inhibition, active compounds read high
# Procedure, shortened: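 Vehicle-treated cultures served as the baseline for scoring compound-induced growth inhibition in DNA-repair-mutant yeast.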
# [15] = at 5.0 µM (retest, dose inferred, filed as 0.5)
# [16] = at 50.0 µM (retest, dose inferred, filed as 5.0)
smiles,measurement,setting,value
NC(N)=N/N=C/c1cc(Cl)cc(Cl)c1O,growth inhibition,[1]; at 1.2 µM,-14%
same,growth inhibition,[1]; at 3.7 µM,-19%
same,growth inhibition,[1]; at 11.0 µM,-29%
same,growth inhibition,[1]; at 33.0 µM,1%
same,growth inhibition,[1]; at 100.0 µM,95% (active)
same,growth inhibition,[2]; at 1.2 µM,19%
same,growth inhibition,[2]; at 3.7 µM,49%
same,growth inhibition,[2]; at 11.0 µM,50%
same,growth inhibition,[2]; at 33.0 µM,60%
same,growth inhibition,[2]; at 100.0 µM,74% (active)
same,growth inhibition,[3]; at 1.2 µM,18%
same,growth inhibition,[3]; at 3.7 µM,17%
same,growth inhibition,[3]; at 11.0 µM,33%
same,growth inhibition,[3]; at 33.0 µM,88% (active)
same,growth inhibition,[3]; at 100.0 µM,99% (active)
same,growth inhibition,[4]; at 1.2 µM,-15%
same,growth inhibition,[4]; at 3.7 µM,-7%
same,growth inhibition,[4]; [15],63%
same,growth inhibition,[4]; at 11.0 µM,4%
same,growth inhibition,[4]; at 33.0 µM,46%
same,growth inhibition,[4]; [16],95% (active)
same,growth inhibition,[4]; at 50.0 µM,79.7% (active)
same,growth inhibition,[4]; at 100.0 µM,97% (active)
same,growth inhibition,[5]; at 1.2 µM,-8%
same,growth inhibition,[5]; at 3.7 µM,1%
same,growth inhibition,[5]; at 11.0 µM,12%
same,growth inhibition,[5]; at 33.0 µM,72% (active)
same,growth inhibition,[5]; at 100.0 µM,98% (active)
same,growth inhibition,[6]; [15],4%
same,growth inhibition,[6]; [16],98% (active)
same,growth inhibition,[7]; at 1.2 µM,15%
same,growth inhibition,[7]; at 3.7 µM,23%
same,growth inhibition,[7]; at 11.0 µM,21%
same,growth inhibition,[7]; at 33.0 µM,33%
same,growth inhibition,[7]; at 100.0 µM,93% (active)
same,growth inhibition,[8]; [15],54%
same,growth inhibition,[8]; [16],93% (active)
same,growth inhibition,[9]; at 1.2 µM,-7%
same,growth inhibition,[9]; at 3.7 µM,-6%
same,growth inhibition,[9]; [15],46%
same,growth inhibition,[9]; at 11.0 µM,4%
same,growth inhibition,[9]; at 33.0 µM,49%
same,growth inhibition,[9]; [16],96% (active)
same,growth inhibition,[9]; at 100.0 µM,97% (active)
same,growth inhibition,[10]; at 1.2 µM,-49%
same,growth inhibition,[10]; at 3.7 µM,-40%
same,growth inhibition,[10]; at 11.0 µM,-30%
same,growth inhibition,[10]; at 33.0 µM,30%
same,growth inhibition,[10]; at 100.0 µM,97% (active)
same,growth inhibition,[11]; at 1.2 µM,12%
same,growth inhibition,[11]; at 3.7 µM,9%
same,growth inhibition,[11]; at 11.0 µM,21%
same,growth inhibition,[11]; at 33.0 µM,68%
same,growth inhibition,[11]; at 100.0 µM,98% (active)
same,growth inhibition,[12]; at 1.2 µM,-12%
same,growth inhibition,[12]; at 3.7 µM,-14%
same,growth inhibition,[12]; at 11.0 µM,-1%
same,growth inhibition,[12]; at 33.0 µM,37%
same,growth inhibition,[12]; at 100.0 µM,98% (active)
same,growth inhibition,[13]; [15],55%
same,growth inhibition,[13]; [16],97% (active)
same,growth inhibition,[13]; at 50.0 µM,58.2%
same,growth inhibition,[14]; at 1.2 µM,-8%
same,growth inhibition,[14]; at 3.7 µM,-11%
same,growth inhibition,[14]; at 11.0 µM,-6%
same,growth inhibition,[14]; at 33.0 µM,49%
same,growth inhibition,[14]; at 100.0 µM,95% (active)
